The list is not random: actives were taken first. Their share in the collection is about 2.3%.
S1P1 ag – S1P1 (human) receptor agonism; activation, % at 4.5 µM; P21453; actives 1.5% (n = 16,000); S1P1 agonist cell-based reporter assay; AID 1044; in the data active means activation above about 80%
Target sequence (P21453 whole entry, looked up): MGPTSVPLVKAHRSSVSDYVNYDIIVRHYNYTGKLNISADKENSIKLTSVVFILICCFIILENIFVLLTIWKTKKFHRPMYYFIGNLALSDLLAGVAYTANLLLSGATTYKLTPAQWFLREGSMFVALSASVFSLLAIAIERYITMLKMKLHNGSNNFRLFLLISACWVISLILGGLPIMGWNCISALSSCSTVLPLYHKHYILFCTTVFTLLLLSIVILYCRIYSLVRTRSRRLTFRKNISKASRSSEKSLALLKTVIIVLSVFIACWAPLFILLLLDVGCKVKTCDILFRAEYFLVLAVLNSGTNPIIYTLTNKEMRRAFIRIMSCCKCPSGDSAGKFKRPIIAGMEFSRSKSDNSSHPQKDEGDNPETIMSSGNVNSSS
TLR4-MyD88 inh – blocks binding of human TLR4 to MyD88; O00206; Cell-based TLR4-MyD88 binding inhibition assay; inhibition, % at 10 µM; actives 0.06% (n = 16,000); AID 811; in the data active means inhibition above about 45%
rat GALR2 agon – GALR2 (rat) receptor agonism; O08726; cell-based GALR2 agonist screen; activation, % at 10 µM; actives 0.5% (n = 16,000); AID 833; in the data active means activation above about 15%
Active calls of the source: *.

SMILES | S1P1 ag | TLR4-MyD88 inh | rat GALR2 agon
NC(N)=N/N=C/C=N/N=C(N)N | 18.8 | -9.2 | -4.9
CN(C)C(=O)Oc1cc(CSC(C)(C)C)nc(-c2cccs2)n1 | 6.7 | 5.7 | -9.1
O=[N+]([O-])c1ccc(CS(=O)(=O)C(Cl)(Cl)Cl)o1 | 95.5* | -2.8 | -10.5

Source: PubChem BioAssay
